The values below come from PubChem BioAssay.

The test system of experiment [1] is PRMT1 (protein arginine N-methyltransferase 1). Briefly: PRMT1 binders on small-molecule microarrays, primary screen, biochemical, small-molecule microarray, 635 nm fluorescence (AID 1088).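 Further: binding of Prmt1 protein to compounds spotted on small-molecule microarray slides.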 Conditions: small-molecule microarray binding, higher = more signal.
The nature of experiment [2]: yeast growth modulation, basal conditions, primary screen, YJM789 clinical isolate, OD600, 24 h (AID 1089).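 Further: growth of clinical yeast isolate S. cerevisiae YJM 789 seeded 1000 cells per well; test concentration not given here.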 Particulars: S. cerevisiae YJM789 growth, higher = more signal, called active from +8 up or from −8 down.
The nature of experiment [3]: fission yeast growth modulation, primary screen, strain 972, OD600, 24 h, no modulator (AID 1090).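 Further: basal condition with compound alone and no growth modifier present; test concentration not given here.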 Conditions: S. pombe 972 growth, higher = more signal, called active from +8 up or from −8 down.
Experiment [4] is described as follows: S. cerevisiae growth modulation with rapamycin, primary screen, strain BY4716, OD600, 96 h (AID 1091). Further: test concentration not given here. Conditions: higher = more signal, called active from +8 up or from −8 down.
Experiment [5] concerns the target Torsin-1A-interacting protein 2 (Homo sapiens) (UniProt Q8NFQ8). Briefly: LULL1 binders on small-molecule microarray, primary screen, cell lysate, human LULL1 lysate, 635/667 nm fluorescence (AID 1092).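 Further: probe is lysate of COS7 cells overexpressing human LULL1; score merges per-feature 667 nm fluorescence with signal-to-noise.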 Particulars: hLULL1 lysate binding, 635 nm fluorescence, higher = more signal.
A short description of experiment [6]: E. coli growth modulation, two-sided OD650, primary screen, E. coli filamentation project, strain DRC41, 24 h (AID 1093).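 Further: MC1000 strain lacking acrAB efflux and sulA so SOS filamentation is blocked; test concentration not given here.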 Particulars: OD650, 24 h, higher = more signal, called active from +8 up or from −8 down.
A short description of experiment [7]: small-molecule microarray binders of probe aLefty2, primary screen, biochemical, biotinylated probe, 635/667 nm fluorescence (AID 1094).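 Further: score merges spot fluorescence near 667 nm with spot signal-to-noise ratio.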 Conditions: higher = more signal.
Experiment [8] has as its system Noggin (protein binding on small-molecule microarray). Nature of the experiment: Noggin binders on small-molecule microarray, primary screen, biochemical, 635/667 nm fluorescence (AID 1095).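 Further: score merges 667 nm feature fluorescence with signal to noise over triplicate slides.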 Conditions: 635 nm fluorescence, higher = more signal.
Experiment [9] has as its target Neurogenic locus notch homolog protein 3 (Homo sapiens) (UniProt Q9UM47). Briefly: NOTCH3 binders on small-molecule microarray, primary screen, biochemical, 635/667 nm fluorescence (AID 1096). Particulars: NOTCH3 binding, 635 nm fluorescence, higher = more signal.
Experiment [10] in a line: small-molecule microarray binders of probe aEGFR, primary screen, biochemical, biotinylated probe, 635/667 nm fluorescence (AID 1097).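 Further: probe is a biotinylated anti-EGFR antibody binding compounds printed on slides; score combines fluorescence near 667 nm and signal to noise of each spot.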 Conditions: higher = more signal.

Active and inactive are the calls of the source.

Chain of Neurogenic locus notch homolog protein 3 (Homo sapiens) (Q9UM47 whole entry, looked up): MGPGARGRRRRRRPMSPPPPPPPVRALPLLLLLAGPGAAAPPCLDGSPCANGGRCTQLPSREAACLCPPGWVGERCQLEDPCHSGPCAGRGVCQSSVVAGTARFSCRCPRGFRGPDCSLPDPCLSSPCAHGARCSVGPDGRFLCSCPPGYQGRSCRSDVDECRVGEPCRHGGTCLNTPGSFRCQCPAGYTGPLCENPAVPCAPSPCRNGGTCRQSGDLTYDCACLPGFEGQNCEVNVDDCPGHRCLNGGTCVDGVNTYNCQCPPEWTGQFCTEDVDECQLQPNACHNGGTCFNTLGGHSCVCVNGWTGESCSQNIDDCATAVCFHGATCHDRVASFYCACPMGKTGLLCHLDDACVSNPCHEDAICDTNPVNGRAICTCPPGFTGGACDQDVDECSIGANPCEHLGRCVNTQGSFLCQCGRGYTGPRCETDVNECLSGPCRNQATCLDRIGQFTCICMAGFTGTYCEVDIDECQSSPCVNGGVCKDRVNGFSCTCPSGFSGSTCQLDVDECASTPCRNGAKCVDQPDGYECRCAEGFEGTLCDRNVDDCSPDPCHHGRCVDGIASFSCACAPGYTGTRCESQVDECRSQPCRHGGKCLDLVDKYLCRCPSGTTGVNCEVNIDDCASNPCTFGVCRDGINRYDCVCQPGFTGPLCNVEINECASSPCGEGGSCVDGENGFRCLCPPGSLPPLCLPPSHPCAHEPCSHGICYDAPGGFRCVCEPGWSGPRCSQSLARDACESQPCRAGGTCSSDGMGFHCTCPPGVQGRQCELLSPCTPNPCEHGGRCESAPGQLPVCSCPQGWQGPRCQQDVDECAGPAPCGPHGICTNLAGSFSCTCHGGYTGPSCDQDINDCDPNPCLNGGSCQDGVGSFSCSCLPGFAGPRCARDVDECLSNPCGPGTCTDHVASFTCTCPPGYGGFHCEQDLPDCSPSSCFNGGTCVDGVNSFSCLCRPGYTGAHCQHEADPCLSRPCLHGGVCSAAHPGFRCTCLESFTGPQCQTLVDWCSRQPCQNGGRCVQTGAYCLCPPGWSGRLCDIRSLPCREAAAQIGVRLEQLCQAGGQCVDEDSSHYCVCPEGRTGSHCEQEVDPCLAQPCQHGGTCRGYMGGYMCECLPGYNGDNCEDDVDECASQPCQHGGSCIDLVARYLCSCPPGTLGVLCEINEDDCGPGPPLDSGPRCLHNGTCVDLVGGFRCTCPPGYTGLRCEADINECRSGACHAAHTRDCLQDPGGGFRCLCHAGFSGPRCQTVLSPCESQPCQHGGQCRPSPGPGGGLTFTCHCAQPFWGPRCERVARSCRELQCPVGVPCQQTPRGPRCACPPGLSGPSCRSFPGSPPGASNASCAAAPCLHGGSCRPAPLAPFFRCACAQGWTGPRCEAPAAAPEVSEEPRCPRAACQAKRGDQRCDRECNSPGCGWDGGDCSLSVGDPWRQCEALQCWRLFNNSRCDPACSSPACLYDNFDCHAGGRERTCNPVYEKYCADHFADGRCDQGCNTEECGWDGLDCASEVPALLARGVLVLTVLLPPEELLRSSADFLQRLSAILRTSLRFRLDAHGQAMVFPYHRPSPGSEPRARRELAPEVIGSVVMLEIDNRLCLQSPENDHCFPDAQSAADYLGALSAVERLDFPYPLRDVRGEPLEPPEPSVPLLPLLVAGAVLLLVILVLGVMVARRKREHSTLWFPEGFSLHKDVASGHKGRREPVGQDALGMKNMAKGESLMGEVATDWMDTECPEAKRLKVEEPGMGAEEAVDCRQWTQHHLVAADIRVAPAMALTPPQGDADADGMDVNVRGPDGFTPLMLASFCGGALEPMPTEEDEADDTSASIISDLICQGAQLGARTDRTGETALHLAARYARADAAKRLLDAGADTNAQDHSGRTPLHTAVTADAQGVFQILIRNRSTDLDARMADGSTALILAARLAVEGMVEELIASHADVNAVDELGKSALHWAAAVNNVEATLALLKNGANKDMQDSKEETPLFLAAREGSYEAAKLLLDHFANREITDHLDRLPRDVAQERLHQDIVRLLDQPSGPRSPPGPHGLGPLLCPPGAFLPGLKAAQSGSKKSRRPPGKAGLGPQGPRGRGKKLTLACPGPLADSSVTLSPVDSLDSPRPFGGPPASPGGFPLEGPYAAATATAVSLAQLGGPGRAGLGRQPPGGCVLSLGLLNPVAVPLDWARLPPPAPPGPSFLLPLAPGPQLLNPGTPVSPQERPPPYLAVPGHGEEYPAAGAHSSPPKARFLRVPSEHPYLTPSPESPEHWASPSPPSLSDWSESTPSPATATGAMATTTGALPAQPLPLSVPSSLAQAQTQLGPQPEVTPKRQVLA
Chain of Torsin-1A-interacting protein 2 (Homo sapiens) (Q8NFQ8 whole entry, looked up): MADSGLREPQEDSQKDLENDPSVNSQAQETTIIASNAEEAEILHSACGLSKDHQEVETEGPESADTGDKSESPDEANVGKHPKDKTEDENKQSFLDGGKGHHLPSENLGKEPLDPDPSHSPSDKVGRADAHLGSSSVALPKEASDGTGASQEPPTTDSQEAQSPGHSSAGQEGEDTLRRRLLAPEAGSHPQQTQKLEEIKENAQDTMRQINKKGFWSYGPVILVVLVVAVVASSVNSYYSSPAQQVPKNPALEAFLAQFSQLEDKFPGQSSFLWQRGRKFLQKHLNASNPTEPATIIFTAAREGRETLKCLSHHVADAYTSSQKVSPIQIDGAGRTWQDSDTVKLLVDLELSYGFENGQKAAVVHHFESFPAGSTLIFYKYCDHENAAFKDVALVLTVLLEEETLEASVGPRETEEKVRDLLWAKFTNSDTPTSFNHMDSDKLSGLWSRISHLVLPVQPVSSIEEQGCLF

Regarding `CCCCCCc1nc(-c2ccc(-c3ccc(Cl)c(Cl)c3)o2)cc2c1[Si](C(C)C)(C(C)C)O[C@H]2c1ccccc1`, the composite z-score is 0.287 in experiment [1]; 0.424 in experiment [5]; -0.196 in [7]; 0.0792 in experiment [8]; -0.34 in experiment [9]; -0.249 in experiment [10]. In addition, the z-score in [2] is -0.124 (inactive); in experiment [3], -0.45 (inactive); in [4] it was -1.35 (inactive); in [6], 0.488 (inactive).
Take `COC(=O)[C@@]1(Cc2ccccc2)[C@H]2c3cc(C(=O)N(C)C)n(Cc4ccc(OC)c(OC)c4)c3C[C@H]2CN1C(=O)c1ccccc1`: the composite z-score in [1] amounted to 0.42; in [5], 3.53; in experiment [7] it was 0.728; in experiment [8], 0.0998; in experiment [9], 1.03; in experiment [10], 0.426. Besides, the z-score was -0.257 (inactive) in [2], 0.836 (inactive) in experiment [3], 0.534 (inactive) in experiment [4] and -0.793 (inactive) in experiment [6].
`CCOC(=O)C[C@H]1[C@H](OC(=O)c2cc3ccccc3oc2=O)[C@@H](NC(=O)CC(C)C)c2cc(OCCCO)ccc2N1C(=O)c1ccccc1`: the composite z-score in [1] was 0.983; in experiment [5], 1.52; in experiment [7], -0.0661; in experiment [8], 0.805; in experiment [9] it was 0.606; in experiment [10] it was -0.0828. The z-score in [2] is -0.789 (inactive); in experiment [3], -0.769 (inactive); in experiment [4], -0.193 (inactive); in [6], 2.64 (inactive).
In the case of `OCC1C=C(/C=C/c2ccccc2)CN1Cc1ccccc1Br` (stereo not given), the composite z-score in experiment [1] turned out to be 0.94; in [5], 1.44; in experiment [7] it was 0.0265; in [8], 0.876; in experiment [9] it was 0.854; in experiment [10], 0.0339. Further, the z-score in experiment [2] was -0.486 (inactive); in experiment [3], -11.3 (active); in experiment [4], -1.4 (inactive); in experiment [6], 1.58 (inactive).
On to `CC(=O)NCCCC[C@@H]1NC(=O)[C@H]2C[C@@H](C(=O)O)[C@@H](c3ccc(O)cc3)N2C1=O`, for which the composite z-score stood at 1.55 in [1]; 2.84 in [5]; 0.14 in experiment [7]; 1.67 in [8]; 1.04 in experiment [9]; 0.138 in experiment [10]. Also, the z-score was 2.13 (inactive) in experiment [2], -2.62 (inactive) in [3], 2.72 (inactive) in experiment [4] and -0.817 (inactive) in [6].
Regarding `COc1ccc([C@H]2C[C@H]3C(Br)=C[C@@]2(CO)C(=O)[C@]32CO2)cc1`, the composite z-score in [1] is -0.855; in experiment [5] it was -0.274; in [7], 0.0395; in experiment [8], -0.472; in [9], -0.534; in [10] it was -0.0799. For the same molecule, the z-score in experiment [2] is -0.658 (inactive); in experiment [3], -3.35 (inactive); in experiment [4], 0.241 (inactive); in experiment [6], -0.687 (inactive).
`[N-]=[N+]=NCc1ccccc1[C@@H]1OC(c2ccc(OCCCO)cc2)=N[C@]1(CCS(=O)(=O)c1ccccc1)C(=O)N1CCOCC1`: the composite z-score is 1.54 in experiment [1]; 3.24 in experiment [5]; 0.456 in experiment [7]; 0.256 in experiment [8]; 1.07 in experiment [9]; 0.256 in [10]. Further, the z-score in experiment [2] is -0.401 (inactive); in experiment [3], 0.144 (inactive); in [4] it was 0.971 (inactive); in [6], 1.7 (inactive).
As for `CCOC(=O)C[C@H]1[C@H](OC(=O)c2ccc(-c3ccccc3)cc2)[C@@H](NC(=O)c2ccccc2)c2cc(OCCCO)ccc2N1C(=O)Cc1ccc(OC)cc1`, the composite z-score in experiment [1] was -0.719; in [5] it was 0.734; in experiment [7], -0.192; in experiment [8], 0.23; in experiment [9], -0.712; in experiment [10] it was -0.21. Also, the z-score in experiment [2] is 0.883 (inactive); in experiment [3] it was -0.414 (inactive); in [4], 1.45 (inactive); in [6], 0.258 (inactive).
For the molecule `[N-]=[N+]=Nc1ccccc1C[C@]1(C(=O)N2CCCCC2)COC(c2ccc(OCCCO)cc2)=N1`, the composite z-score in [1] was 1.54; in [5] it was 3.18; in [7], -0.0631; in [8], 0.753; in experiment [9], 1.08; in experiment [10], -0.0828. Further, the z-score in [2] is 1.73 (inactive); in experiment [3] it was -1.72 (inactive); in experiment [4] it was 32.7 (active); in experiment [6], 1.75 (inactive).
`O=C1C2C=CC(C(O)COCc3ccccc3)N(Nc3ccc([N+](=O)[O-])cc3)C2C(=O)N1c1ccccc1` (stereo not given): the composite z-score in experiment [1] is 1.46; in experiment [5], 2.83; in experiment [7], 0.168; in [8], 0.661; in experiment [9], 1.09; in [10], -0.0072. Besides, the z-score in experiment [2] was -0.464 (inactive); in experiment [3], 1.12 (inactive); in experiment [4], 2.16 (inactive); in [6] it was 0.547 (inactive).
`COC(=O)[C@@]1(Cc2ccccc2)[C@H]2c3cc(C(=O)N4CCCC4)n(Cc4c(CO)[nH]cc(C)c4=O)c3C[C@H]2CN1C(=O)c1ccccc1`: the composite z-score in experiment [1] was 0.138; in experiment [5], 3.18; in experiment [7] it was 0.539; in [8] it was -0.218; in experiment [9], 0.12; in experiment [10], 0.0478. In addition, the z-score in [2] is -0.0602 (inactive); in experiment [3], 0.94 (inactive); in [4], 0.171 (inactive); in experiment [6], -0.799 (inactive).
Regarding `O=C1NC(=O)C2C1C=CC(C(O)C1CC=CCC1)N2Nc1ccccn1` (stereo not given), the composite z-score is 0.241 in experiment [1]; 0.861 in [5]; 0.113 in experiment [7]; -0.0801 in experiment [8]; 0.328 in experiment [9]; 0.26 in [10]. The z-score in experiment [2] is 1.13 (inactive); in experiment [3], 0.869 (inactive); in [4], 0.728 (inactive); in experiment [6], -0.813 (inactive).
On to `O=C1[C@H]2C=C(Br)[C@H](C[C@@H]2OCCCCCCO)[C@@]12CO2`, for which the composite z-score in experiment [1] was -0.729; in experiment [5], -0.283; in experiment [7] it was 0.0183; in experiment [8], 0.387; in experiment [9], -0.615; in experiment [10], -0.131. In addition, the z-score was 0.335 (inactive) in experiment [2], -1.29 (inactive) in [3], 1.32 (inactive) in experiment [4] and -1.74 (inactive) in experiment [6].
Consider `COc1ccc(C#Cc2ccc3c(c2)[C@]2(C(=O)N3)[C@H](c3ccc(O)cc3)N3[C@H](c4ccccc4)[C@H](c4ccccc4)OC(=O)[C@H]3[C@@H]2C(=O)N2CCc3cc(OC)c(OC)cc3C2)cc1`, for which the composite z-score in experiment [1] was 1.54; in experiment [5], 3.04; in [7] it was -0.189; in experiment [8] it was 1.68; in [9], 1.07; in [10], -0.0381. Moreover, the z-score in experiment [2] is 1.74 (inactive); in experiment [3], 0.921 (inactive); in [4] it was 1.93 (inactive); in [6], -0.0389 (inactive).
On to `CC(C)[C@@H](C(=O)O)n1cc(C2(O)CCCCC2)nn1`, for which the composite z-score in [1] is 0.629; in [5], 1.02; in experiment [7] it was -0.132; in experiment [8], 0.731; in [9], 1.05; in experiment [10] it was -0.02. Further, the z-score is -0.791 (inactive) in experiment [2], 0.462 (inactive) in experiment [3], -1.12 (inactive) in experiment [4] and 0.616 (inactive) in [6].
